{"source": "PubChem BioAssay AID1224854", "about": "(National Center for Advancing Translational Sciences (NCATS), 2016)", "note": "Records with an inconclusive call do not appear. A call without a number means that no potency is given here. The source made the active and inactive calls. The call rests on the fitted dose curve; in most records, active means well fitted activation curve with a large enough effect; inconclusive means small, poorly fitted or top-dose-only effect; inactive means flat fitted curve, though single readings scatter.", "data": [{"assay": "Cell viability assay for measurement of the protective activity of small molecules against cell death caused by Zika virus infection in human astrocytoma cells", "conditions": "SNB-19 Zika virus cytoprotection, ATP luminescence, 72 h; series mostly up to 46.1 µM", "description": "National Center for Advancing Translational Sciences [NCATS] Johns Hopkins University School of Medicine Florida State University Assay Overview: Zika virus infection causes cell death in certain cell types including human neural progenitor cells (hNPCs), astrocytes, and astrocytoma cell line (SNB-19). This cell viability assay measures the ATP content (level) in human astrocytoma cells (SNB-19) using a luminescence readout that is proportional to viable cell numbers. Decrease in the luminescence signal after Zika virus infection indicates the cell death caused by Zika virus. Small molecule inhibitors […] the decreased luminescence signal after Zika virus infection, indicating the protective effect of that small molecule on the cell death caused by Zika virus infection. This observed protective effect of small molecules against Zika virus induced cell death may result from inhibition of virus replication or cellular response to the virus infection.\nAssay Protocol Summary: The medium for SNB-19 cells is composed of RPMI 1640 (ATCC, Cat.# 30-2001), 10% fetal bovine serum (FBS) (GE healthcare Life Sciences, Cat.# SH30071.03), and 1% Pen/Strep (Gibco, Cat.# 15140-122). The ATP content assay kit (PerkinElmer, Cat.# 6016731) was used to determine cell viability. The reagent was reconstituted and prepared as described by the manufacturer. Cells were seeded in 384- or 1536-well assay plates and cultured at 37 C with 5% CO2 for 16 to 20 hours. The typical cell seeding density in the 1536-well plate assay is 250 cells/well in 3ul medium for SNB-19 cells in tissue culture treated plates. Compounds were added to cells and incubated for one hour before addition of ZIKV solution to cells (2 FFU/cell). After incubation at 37 C with 5% CO2 for 72 hours, the reagent mixture of the ATP content assay kit was added to each well, followed by incubation at room temperature for 10 minutes. The luminescence intensity of the assay plates was measured using a ViewLux plate reader (PerkinElmer). […] The percentage inhibitions of the decreased cell viability by small molecule inhibitors were then calculated.", "values": [{"smiles": "CC(C)N[C@@H]1CCn2c(=O)[nH]c3cccc(c32)[C@@H]1O", "Potency": "inactive"}, {"smiles": "CC(C)[C@H]1C(=O)N[C@H](CO)Cc2c[nH]c3cccc(c23)N1C", "Potency": "2.45 µM (active)"}, {"smiles": "O=C(Nc1ccc(Br)cc1)c1cc(Br)cc(Br)c1O", "Potency": "inactive"}, {"smiles": "CN1CC(=O)N2C(Cc3c([nH]c4ccccc34)[C@H]2c2ccc3c(c2)OCO3)C1=O", "note": "(stereo partly drawn)", "Potency": "inactive"}, {"smiles": "O=S(=O)(CC1CS1)c1ccc(Oc2ccccc2)cc1", "note": "(stereo not drawn)", "Potency": "inactive"}, {"smiles": "COc1cccc2c1C(=O)c1c(O)c3c(c(O)c1C2=O)C[C@@](O)(C(=O)CO)CC3OC1CC(N2CCOC(OC)C2)C(O)C(C)O1", "note": "(stereo partly drawn)", "Potency": "0.388 µM (active)"}, {"smiles": "S=C(SSC(=S)N1CCCCC1)N1CCCCC1", "Potency": "17.3 µM (active)"}, {"smiles": "Cc1ccc([N+](=O)[O-])[c]2c1[O][Hg]2", "Potency": "inactive"}, {"smiles": "O=C1CCC[C@@H]2[C@H]3CCCN4CCC[C@@H](CN12)[C@@H]34", "Potency": "inactive"}, {"smiles": "CN1CC[C@@]2(C)c3cc(OC(=O)Nc4ccccc4)ccc3N(C)[C@@H]12", "Potency": "inactive"}, {"smiles": "COP(=S)(OC)SCN1C(=O)c2ccccc2C1=O", "Potency": "inactive"}, {"smiles": "O=c1c2ccccc2[se]n1-c1ccccc1", "Potency": "inactive"}, {"smiles": "CC(=C(CCOC(=O)C(C)C)SSC(CCOC(=O)C(C)C)=C(C)N(C=O)Cc1cnc(C)nc1N)N(C=O)Cc1cnc(C)nc1N", "Potency": "inactive"}]}]}
